About 83,000 compounds went through this panel and 20% of them were active in at least one assay; those are over-represented in the sample as a whole.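 96-well plates, one dose, 48 hours. Percent growth reported; active if below 10.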 Calls of active or inactive are those of the source.
Experiments:
Assay in all cases: NCI-60 one-dose screen, 48 h (100 = growth as untreated, 0 = no growth, -100 = all killed)
Settings in all cases: 10 µM unless noted
NCI-H23 lung = system: NCI-H23 lung
NCI-H226 lung = system: NCI-H226 lung
NCI-H322M lung = system: NCI-H322M lung
HOP-62 NSCLC = system: HOP-62 NSCLC
HOP-92 NSCLC = system: HOP-92 NSCLC
NCI-H522 lung = system: NCI-H522 lung
A549/ATCC NSCLC = system: A549/ATCC NSCLC
786-0 renal = system: 786-0 renal
COLO 205 colon = system: COLO 205 colon
DU-145 prostate = system: DU-145 prostate
K-562 leukemia = system: K-562 leukemia
MALME-3M melanoma = system: MALME-3M melanoma
MDA-MB-231 breast = system: MDA-MB-231 breast
RXF 393 renal = system: RXF 393 renal
SF-268 CNS = system: SF-268 CNS
SF-295 CNS = system: SF-295 CNS
SF-539 CNS = system: SF-539 CNS
UACC-257 melanoma = system: UACC-257 melanoma
M14 melanoma = system: M14 melanoma
NCI-H460 lung = system: NCI-H460 lung

Measured: growth

CC(=O)N1N=C(c2ccc(C)cc2)CC1c1ccc(Oc2ccc(Br)cc2)cc1 (centres undefined)
inactive: NCI-H23 lung 83.1% | NCI-H226 lung 90.1% | NCI-H322M lung 73.9% | HOP-62 NSCLC 83.6% | HOP-92 NSCLC 89.4% | NCI-H522 lung 83.2% | A549/ATCC NSCLC 81.5% | 786-0 renal 80% | COLO 205 colon 97.7% | DU-145 prostate 91.4% | K-562 leukemia 75.3% | MALME-3M melanoma 87.6% | MDA-MB-231 breast 85.7% | RXF 393 renal 92.8% | SF-268 CNS 79.5% | SF-295 CNS 94.4% | SF-539 CNS 94.7% | UACC-257 melanoma 96% | M14 melanoma 88.3%

CC1(C)[C@@H](O)CC[C@]2(C)[C@H]3CC[C@@H]4[C@H]5[C@H](C(=O)/C=C/c6ccc(C(F)(F)F)cc6)CC[C@]5(CO)CC[C@@]4(C)[C@]3(C)CC[C@@H]12
active: MALME-3M melanoma 8.37% | M14 melanoma 7.81%
inactive: NCI-H23 lung 56.9% | NCI-H226 lung 30% | NCI-H322M lung 80.7% | HOP-62 NSCLC 97.4% | HOP-92 NSCLC 66% | NCI-H522 lung 60.6% | 786-0 renal 64.9% | COLO 205 colon 73.8% | DU-145 prostate 70.1% | K-562 leukemia 32.9% | MDA-MB-231 breast 71.4% | RXF 393 renal 32.3% | SF-268 CNS 75.5% | SF-295 CNS 72.1% | SF-539 CNS 55.1% | UACC-257 melanoma 67.4%

Nc1c2c(nc3ccc(Br)cc13)CC(c1ccccc1)CC2=O (centres undefined)
active: SF-295 CNS 9.76%
inactive: NCI-H23 lung 37.7% | NCI-H226 lung 71.2% | NCI-H322M lung 49.1% | HOP-62 NSCLC 48.9% | HOP-92 NSCLC 77.9% | NCI-H522 lung 35.6% | A549/ATCC NSCLC 48.5% | 786-0 renal 49.6% | COLO 205 colon 18.6% | DU-145 prostate 24.2% | K-562 leukemia 13.4% | MALME-3M melanoma 51.9% | MDA-MB-231 breast 59.6% | RXF 393 renal 21.8% | SF-268 CNS 73.3% | SF-539 CNS 20% | UACC-257 melanoma 86.3% | M14 melanoma 17.8%

COc1ccc2c(c1)c(-c1nc(-c3cn(C)c4ncccc34)cs1)cn2CCN
inactive: NCI-H23 lung 81.2% | NCI-H226 lung 84.2% | NCI-H322M lung 77.2% | HOP-62 NSCLC 77.1% | HOP-92 NSCLC 57.8% | NCI-H522 lung 93% | A549/ATCC NSCLC 45.7% | 786-0 renal 94.4% | COLO 205 colon 77% | DU-145 prostate 69.6% | K-562 leukemia 68.6% | MALME-3M melanoma 105% | MDA-MB-231 breast 63.3% | RXF 393 renal 96.1% | SF-268 CNS 95.8% | SF-295 CNS 99.1% | SF-539 CNS 89.1% | UACC-257 melanoma 98.3% | M14 melanoma 97.3%

C=C(C)[C@@H]1CC[C@]2(C(=O)O)CC[C@]3(C)[C@H](CC[C@@H]4[C@@]5(C)C/C(=C/c6ccc(OC)cc6)C(=O)C(C)(C)[C@@H]5CC[C@]43C)[C@@H]12
active: NCI-H23 lung 8.25% | COLO 205 colon 2.57%
inactive: NCI-H226 lung 25% | NCI-H322M lung 30.4% | HOP-62 NSCLC 23.8% | HOP-92 NSCLC 18.9% | NCI-H522 lung 12.7% | A549/ATCC NSCLC 16.8% | 786-0 renal 25.1% | DU-145 prostate 34.4% | K-562 leukemia 15.6% | MALME-3M melanoma 42.2% | MDA-MB-231 breast 32.4% | RXF 393 renal 43.9% | SF-268 CNS 38.8% | SF-295 CNS 11.9% | SF-539 CNS 22.1% | UACC-257 melanoma 31.1% | M14 melanoma 25.3%

COc1cccc(-c2nn(-c3ccccc3)cc2-c2ccnc(NCCNS(=O)(=O)c3cccc(F)c3)c2)c1
inactive: NCI-H23 lung 38.4% | NCI-H226 lung 39.3% | NCI-H322M lung 59% | HOP-62 NSCLC 55.3% | A549/ATCC NSCLC 24.8% | 786-0 renal 25.9% | COLO 205 colon 16.6% | DU-145 prostate 58% | K-562 leukemia 11.9% | MALME-3M melanoma 78.2% | RXF 393 renal 44.1% | SF-268 CNS 48.1% | SF-295 CNS 13.2% | SF-539 CNS 52.3% | M14 melanoma 27.2%
active: NCI-H522 lung 3.7% | MDA-MB-231 breast 9.24%

O=C(NC1=CC(=O)c2ccccc2C1=O)c1ccccc1
inactive: NCI-H23 lung 18.7% | NCI-H226 lung 37.3% | NCI-H322M lung 57.9% | HOP-62 NSCLC 49.7% | NCI-H460 lung 10.2% | 786-0 renal 39.9% | COLO 205 colon 48% | DU-145 prostate 63.4% | MDA-MB-231 breast 16.9% | RXF 393 renal 35.3% | SF-268 CNS 39.3% | SF-539 CNS 10.5% | M14 melanoma 33.9%
active: NCI-H522 lung -48.8% | K-562 leukemia -0.828% | SF-295 CNS 4.13% | UACC-257 melanoma -4.63%

CN(C)c1ccc(N=C2C=CC(=O)C=C2)cc1
inactive: NCI-H23 lung 84.5% | NCI-H226 lung 95.1% | NCI-H322M lung 75% | HOP-62 NSCLC 107% | NCI-H522 lung 72% | A549/ATCC NSCLC 102% | 786-0 renal 98.4% | COLO 205 colon 36.3% | DU-145 prostate 112% | K-562 leukemia 64.2% | MALME-3M melanoma 85.8% | MDA-MB-231 breast 46.4% | SF-268 CNS 101% | SF-295 CNS 95.1% | SF-539 CNS 65% | UACC-257 melanoma 119% | M14 melanoma 95.6%

Nc1nc2c3ccncc3cc(-c3cccc(Cl)c3)c2c2cnccc12
inactive: NCI-H23 lung 66.8% | NCI-H226 lung 33.1% | NCI-H322M lung 70.4% | HOP-62 NSCLC 44.1% | HOP-92 NSCLC 50.3% | NCI-H522 lung 48.4% | A549/ATCC NSCLC 28.3% | 786-0 renal 21.3% | COLO 205 colon 20.9% | DU-145 prostate 40.5% | K-562 leukemia 17.1% | MALME-3M melanoma 57% | MDA-MB-231 breast 52.8% | RXF 393 renal 10.4% | SF-268 CNS 49.5% | SF-295 CNS 31.4% | SF-539 CNS 30.1% | UACC-257 melanoma 59% | M14 melanoma 45.7%

Reference: PubChem BioAssay (NCI)
